# Values without a mark were called inactive. Activity calls are given as the source filed them. Calls follow the shape of the full dose curve.
# Molecular target: Acetylcholinesterase (Homo sapiens) (UniProt P22303)
# Test: Acetylcholinesterase (AChE) small molecule antagonists: enzyme-based qHTS assay (AID 1347397); also: nearly all actives have a fitted effect of over 55% in size
# Conditions: Potency: AChE enzyme activity inhibition; outcome: AChE enzyme activity inhibition; series mostly up to 115 µM; activity change, negative = inhibition: at the top concentration
# How it was run: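 Recombinant human AChE, dispensed at 50 mU/mL, was preincubated with Tox21 10K compounds or DMSO vehicle for 30 min at room temperature. DTNB plus acetylthiocholine was then added, and thiocholine was measured colorimetrically after a further 10 min.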
# % is scaled to controls: 0 for no effect and ±100 for the full control effect.
# Chain of Acetylcholinesterase (Homo sapiens) (P22303 whole entry, looked up): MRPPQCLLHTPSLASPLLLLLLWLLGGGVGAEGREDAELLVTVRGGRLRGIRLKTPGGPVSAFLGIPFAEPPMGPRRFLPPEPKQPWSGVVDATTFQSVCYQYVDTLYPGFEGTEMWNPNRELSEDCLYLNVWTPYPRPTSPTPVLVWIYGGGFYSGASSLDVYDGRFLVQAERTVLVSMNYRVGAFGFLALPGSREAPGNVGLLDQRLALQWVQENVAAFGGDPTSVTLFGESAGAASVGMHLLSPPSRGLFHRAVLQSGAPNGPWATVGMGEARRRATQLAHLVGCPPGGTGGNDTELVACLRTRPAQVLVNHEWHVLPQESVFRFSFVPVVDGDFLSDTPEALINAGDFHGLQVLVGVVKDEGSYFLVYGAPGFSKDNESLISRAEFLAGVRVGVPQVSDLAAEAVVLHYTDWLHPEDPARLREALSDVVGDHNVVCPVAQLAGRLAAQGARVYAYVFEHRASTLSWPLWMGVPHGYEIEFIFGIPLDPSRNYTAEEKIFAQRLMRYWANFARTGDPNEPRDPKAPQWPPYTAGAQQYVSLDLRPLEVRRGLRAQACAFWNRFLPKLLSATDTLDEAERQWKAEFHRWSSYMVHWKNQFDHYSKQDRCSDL
Compound,"activity change, negative = inhibition",Potency
CCn1cc(C(=O)O)c(=O)c2cc(F)c(N3CCNC(C)C3)c(F)c21 (stereo not given),-0.16% [at 53 µM],–
O=C(O)c1ccc(OCCN2CCCCC2)cc1,0.138% [at 53 µM],–
CC(C)(C)c1ccc(C(=O)CCCCl)cc1,1.48% [at 53 µM],–
O=C(O)c1cc(-c2ccccc2)nc2ccccc12,–,inactive
COc1ccc(OC)cc1,–,inactive
CC(CN(C)C)C(C)(O)Cc1ccc(Cl)cc1 (stereo not given),1.11% [at 53 µM],–
Brc1ccccn1,0.273%,–
COC(C)(C)OC,1.09%,–
C=C[C@H]1CN2CC[C@H]1C[C@@H]2[C@@H](O)c1ccnc2ccc(OC)cc12,–,inactive
Cc1ccc2c(c1)C(=O)OC2=O,–,inactive
CCc1cc(C(C)(C)C)c(O)c(C(C)(C)C)c1,–,inactive
O=C1NC2NC(=O)NC2N1 (stereo not given),-0.0834%,–
CC(=O)OC/C=C(\C)CCC=C(C)C,–,inactive
Cc1cc2c(s1)Nc1ccccc1N=C2N1CCN(C)CC1,1.31% [at 53 µM],–
C[Si](C)O[Si](C)(C)O[Si](C)(C)O[Si](C)C,-1.05%,–
CCCCNC(N)=O,–,inactive
NC1CCCCC1,–,inactive
COCC(O)CO (stereo not given),4.73%,–
O=c1cc(-c2ccccc2)oc2cc(O)cc(O)c12,0.446%,–
CCC(=O)c1ccc(O)cc1,0.277% [at 53 µM],–

Compound,"activity change, negative = inhibition",Potency
Cc1cccc2c1ccc1ccccc12,1.22%,–
CC(=O)Nc1ccc(CC(=O)O)cc1,–,inactive
Cc1cccc(OCCOc2cccc(C)c2)c1,-1.79%,–
Cc1c(Cl)cccc1[N+](=O)[O-],-0.363%,–
Cc1cc(O)cc2c1O[C@](C)(CCC[C@H](C)CCC[C@H](C)CCCC(C)C)CC2,0.405% [at 53 µM],–
CCCCCCCCCCCCCCCCC,-0.387%,–
COc1ccc(N=[N+]([O-])c2ccc(OC)cc2)cc1,-0.136%,–
C=CCOC(=O)c1ccc(C(=O)OCC=C)c(C(=O)OCC=C)c1,0.774%,–
Cc1cccc2ccccc12,–,inactive
CC/C=C/CCO,0.0223%,–
CC/C=C\CCOC(C)OCC (stereo not given),-0.344% [at 53 µM],–
O=C(O)CCCl,1.63%,–
COc1ccc(Nc2ccc(OC)cc2)cc1,0.566%,–
CCCOCCO,–,inactive
CC(=O)CC/C=C(\C)CCC=C(C)C,–,inactive
C=CC(C)(O)CC/C=C(\C)CC (stereo not given),1.41%,–
N#C[C@@H]1C[C@@H]2C[C@@H]2N1C(=O)[C@@H](N)C12CC3CC(CC(O)(C3)C1)C2,-0.116% [at 53 µM],–
C[C@]12C(=O)OC(=O)[C@H]1[C@H]1C=C[C@@H]2C1,1.91%,–
CC(=O)c1ccc(O)c(C(N)=O)c1,-0.146% [at 53 µM],–
COC(=O)C1=C(C)NC(C)=C(C(=O)OCC(C)=O)C1c1ccccc1[N+](=O)[O-] (stereo not given),0.406% [at 53 µM],–
